Source: PubChem BioAssay
Hits are enriched below; roughly 10% of the tested compounds scored in any of these assays.
Six1-Eya2 inh – qHTS Assay for Inhibitors of the Six1/Eya2 Interaction; AlphaScreen GST-Six1/His-Eya2 binding, biochemical; stronger effect = lower value; 0.56% of 360,000 active; AID 651725, 2012; activity change, % (test concentration not listed); in the data active means activity change below about -65%; inconclusive means mostly about -30% to -63%; further: on the % scale 0 is the no-effect control and ±100 the full control effect
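Compounds are tested against tagged Six1 and Eya2 proteins bridged by glutathione donor and nickel acceptor beads; after a one-hour incubation at 37 °C without light, AlphaScreen emission is recorded.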
JMJD2A Tudor – qHTS Assay for Inhibitors of JMJD2A-Tudor Domain; Potency, µM (highest dose often 114 µM), inactives show at the highest dose activity change, negative = inhibition, usual class: inhibitors; AlphaScreen JMJD2A-Tudor / H3K4me3 peptide binding; 4.4% of 390,000 active; Lysine-specific demethylase 4A (Homo sapiens), O75164; further: potency means the concentration at half of the fitted maximal effect; on the % scale 0 is the no-effect control and ±100 the full control effect; nearly all actives have a fitted effect of over 50% in size
Target sequence (O75164 whole entry, looked up, the tested form may be a part): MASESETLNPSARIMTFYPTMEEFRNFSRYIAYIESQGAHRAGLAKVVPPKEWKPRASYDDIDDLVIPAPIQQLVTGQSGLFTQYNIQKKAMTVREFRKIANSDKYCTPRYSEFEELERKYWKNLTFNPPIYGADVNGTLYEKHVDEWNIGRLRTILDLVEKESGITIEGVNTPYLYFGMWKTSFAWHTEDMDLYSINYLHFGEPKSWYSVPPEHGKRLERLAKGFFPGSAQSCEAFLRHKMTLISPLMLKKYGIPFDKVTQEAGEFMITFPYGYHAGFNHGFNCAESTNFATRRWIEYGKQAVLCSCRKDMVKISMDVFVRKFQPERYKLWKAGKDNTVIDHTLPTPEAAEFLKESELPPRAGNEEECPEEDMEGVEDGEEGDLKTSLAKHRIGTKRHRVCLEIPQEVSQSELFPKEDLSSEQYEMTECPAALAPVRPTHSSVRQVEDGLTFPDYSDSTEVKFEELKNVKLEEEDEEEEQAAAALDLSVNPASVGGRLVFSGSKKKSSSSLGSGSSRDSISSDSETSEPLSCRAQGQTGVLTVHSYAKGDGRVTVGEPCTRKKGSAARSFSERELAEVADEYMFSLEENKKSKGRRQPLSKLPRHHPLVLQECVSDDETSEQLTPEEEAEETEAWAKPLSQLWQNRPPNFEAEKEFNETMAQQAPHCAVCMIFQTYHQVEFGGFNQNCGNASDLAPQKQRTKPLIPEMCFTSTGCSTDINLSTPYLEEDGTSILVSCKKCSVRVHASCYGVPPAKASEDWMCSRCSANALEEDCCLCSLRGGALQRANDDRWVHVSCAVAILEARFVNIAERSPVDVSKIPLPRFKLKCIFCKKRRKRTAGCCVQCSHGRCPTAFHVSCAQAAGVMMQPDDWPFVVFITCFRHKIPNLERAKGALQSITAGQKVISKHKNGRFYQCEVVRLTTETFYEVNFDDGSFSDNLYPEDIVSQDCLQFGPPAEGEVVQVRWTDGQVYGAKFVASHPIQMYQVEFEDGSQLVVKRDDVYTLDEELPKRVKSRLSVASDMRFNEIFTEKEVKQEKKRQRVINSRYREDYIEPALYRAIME
G9a inh – qHTS Assay for Inhibitors of Histone Lysine Methyltransferase G9a. AID 504332, 2011. 8.8% of 350,000 active. Potency, µM (series often up to 102 µM), for the others: at the highest dose activity, negative = inhibition, most hits filed as inhibitors. Histone-lysine N-methyltransferase EHMT2 (Homo sapiens), Q96KQ7. G9a H3K9 monomethylation, AlphaScreen, 2 h; further: potency means the concentration at half of the fitted maximal effect; on the % scale 0 is the no-effect control and ±100 the full control effect; nearly all actives have a fitted effect of over 75% in size
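Methyltransferase reactions run at room temperature for 2 h (20 nM enzyme, 500 nM biotin-H3K9 peptide, 20 uM SAM) after a 15 min compound preincubation; product detected by AlphaScreen beads and anti-H3K9me1 antibody.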
CtBP-E1A blk – qHTS Assay for Inhibitors of the CtBP/E1A Interaction | AlphaScreen GST-E1A/His-CtBP binding, 1536-well; stronger effect = lower value | activity change, % (concentration not given with the values) | 0.49% of 340,000 active | CtBP / adenovirus E1A interaction (AlphaScreen); in the data active means activity change below about -65%; inconclusive means mostly about -30% to -63%; further: on the % scale 0 is the no-effect control and ±100 the full control effect
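Protein mix (5X: 125 nM each GST-E1A, His-CtBP) was incubated with pinned compound 2 h at 37 deg C in dark, in 50 mM Tris pH 8.0 buffer with 300 mM NaCl. Glutathione donor and nickel acceptor beads followed; AlphaScreen signal read after 1 h.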
HP1b chromo inh – HTS for Inhibitors of HP1-beta Chromodomain Interactions with Methylated Histone Tails; AlphaScreen HP1-beta / biotin-H3K9me3 peptide binding; 0.56% of 390,000 active; Chromobox protein homolog 1 (Homo sapiens), P83916; Potency, µM (doses to about 114 µM), for inactives: top-dose activity change, negative = inhibition, actives largely listed as inhibitors; further: potency means the concentration at half of the fitted maximal effect; nearly all actives have a fitted effect of over 70% in size
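HP1-beta protein (50 nM final) preincubated 30 min at room temperature with biotinylated H3(1-18)K9me3 peptide (50 nM) in PBS pH 7.4, 0.01% Tween-20, then compound added for 30 min. AlphaScreen streptavidin donor/nickel chelate acceptor beads (10 ug/mL final), 30 min dark, luminescence read.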
BAZ2B inh – qHTS Assay for Inhibitors of BAZ2B; AID 504333, 2011; Potency, µM (highest dose often 114 µM), inactives show at the top dose activity change, negative = inhibition, most hits filed as inhibitors; AlphaScreen BAZ2B-H3K14Ac peptide displacement; Bromodomain adjacent to zinc finger domain protein 2B (Homo sapiens), Q9UIF8; 4.4% of 360,000 active; further: potency means the concentration at half of the fitted maximal effect; on the % scale 0 is the no-effect control and ±100 the full control effect; nearly all actives have a fitted effect of over 60% in size
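Compounds, titrated to a top concentration of 110 uM, were incubated 30 min at room temperature with preformed BAZ2B/acetyl-K14 H3 peptide complex (50 nM each). Proximity signal was measured by AlphaScreen after 20 min with beads.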
An asterisk follows results filed as active; [ ] = another dose, or the depositor's remark. Unless noted, the call rests on the fitted dose curve; in most records, active means well fitted inhibition curve with a large enough effect; inconclusive means small, poorly fitted or top-dose-only effect; inactive means no such curve, though single readings can be large or run the other way.

Results for CCN1C(=O)/C(=C2/C=Cc3ccccc3N2C)OC1=S ?
Six1-Eya2 inh: -12; JMJD2A Tudor: -25%[11.4 µM]; G9a inh: 20µM*; CtBP-E1A blk: 0; HP1b chromo inh: 6%; BAZ2B inh: -29%

How did NS(=O)(=O)c1cccc(NC(=O)Cn2nc(C(=O)O)c3ccccc3c2=O)c1 do in these assays?
Six1-Eya2 inh: 9; JMJD2A Tudor: -4%; G9a inh: 14%; CtBP-E1A blk: 0; HP1b chromo inh: 21%; BAZ2B inh: -1%

What do the screens show for `Cc1ccc(N2C(=O)CCSC23C(=O)N(Cc2ccccc2)c2ccccc23)cc1F` (centres undefined)?
JMJD2A Tudor: inconclusive; G9a inh: inconclusive; HP1b chromo inh: -10%; BAZ2B inh: -22%[57.1 µM]

What do the screens show for `NC(Cc1ccc(Cl)cc1)c1csc(Nc2ccc(C(F)(F)F)cn2)n1` (centres undefined)?
Six1-Eya2 inh: -3; CtBP-E1A blk: 0

Results for CN(C)CC(=O)c1c[nH]c2ccccc12 ?
Six1-Eya2 inh: 9; JMJD2A Tudor: 50µM*; G9a inh: 27%[0.501 µM]; CtBP-E1A blk: 10; HP1b chromo inh: 19%; BAZ2B inh: -23%

How did COc1ccc(N2C(=O)CN=C2Nc2nc(C)cc(C)n2)cc1 do in these assays?
Six1-Eya2 inh: 1; JMJD2A Tudor: 45µM*; G9a inh: -18%[12.7 µM]; CtBP-E1A blk: -2; HP1b chromo inh: 7%; BAZ2B inh: 5%

Results for COc1ccccc1C1CC(c2ccco2)=NN1S(C)(=O)=O (centres undefined) ?
Six1-Eya2 inh: 2; JMJD2A Tudor: 50µM*; G9a inh: -38%; CtBP-E1A blk: 1; HP1b chromo inh: -22%; BAZ2B inh: -13%

How did Cc1ccc2cccc(OC(=O)/C=C\c3ccccc3)c2n1 do in these assays?
Six1-Eya2 inh: 2; JMJD2A Tudor: 20µM*; G9a inh: 10%; CtBP-E1A blk: -7; HP1b chromo inh: 21%; BAZ2B inh: -11%

How did COc1ccccc1-c1nc(N)n[nH]1 do in these assays?
Six1-Eya2 inh: 3; JMJD2A Tudor: -3%; CtBP-E1A blk: 5; HP1b chromo inh: 50%; BAZ2B inh: 1%

How did CCOC(=O)/C(C#N)=C(\O)c1ccc(NC(=O)c2ccc([N+](=O)[O-])cc2)cc1 do in these assays?
Six1-Eya2 inh: 0; JMJD2A Tudor: -16%; G9a inh: inconclusive; HP1b chromo inh: 38%; BAZ2B inh: -29%

What do the screens show for `CN(C)c1ccc(/C=[N+](\[O-])C(C)(C)/C=N/O)cc1`?
Six1-Eya2 inh: 1; JMJD2A Tudor: 50µM*; G9a inh: inconclusive; CtBP-E1A blk: 0; HP1b chromo inh: 20%; BAZ2B inh: -4%

Results for CCOC(=O)N1CCN(S(=O)(=O)c2ccc(C(=O)Nc3nc4ccc(F)cc4s3)cc2)CC1 ?
Six1-Eya2 inh: 8; JMJD2A Tudor: 0%; G9a inh: -9%; CtBP-E1A blk: -12; HP1b chromo inh: 28%; BAZ2B inh: -7%

How did COc1ccc(NC(=O)c2cc3cc(C)ccc3[nH]2)cc1 do in these assays?
JMJD2A Tudor: 4%; G9a inh: 1%[59 µM]; HP1b chromo inh: 51%; BAZ2B inh: -28%

What do the screens show for `Oc1ccc2cc(Br)ccc2c1CN1CCCC1`?
Six1-Eya2 inh: -10; JMJD2A Tudor: -12%; G9a inh: inconclusive; CtBP-E1A blk: -17; HP1b chromo inh: -19%

What do the screens show for `C=CCOC(=O)c1[nH]c2c(c1C)C(=O)CC(c1ccco1)C2` (centres undefined)?
Six1-Eya2 inh: -13; JMJD2A Tudor: 20µM*; G9a inh: inconclusive; CtBP-E1A blk: -3; HP1b chromo inh: 28µM*; BAZ2B inh: 50µM*

How did CCOC(=O)c1[nH]c2ccccc2c1NC(=O)CN(C)C do in these assays?
Six1-Eya2 inh: -8; JMJD2A Tudor: 4%; G9a inh: inconclusive; CtBP-E1A blk: -2; HP1b chromo inh: 28%; BAZ2B inh: -29%

What do the screens show for `CN(C)S(=O)(=O)c1ccc(Cl)c(C(=O)Nc2ccccc2[N+](=O)[O-])c1`?
Six1-Eya2 inh: 1; JMJD2A Tudor: -35%; G9a inh: 3%[59 µM]; CtBP-E1A blk: -16; HP1b chromo inh: -10%; BAZ2B inh: -10%

What do the screens show for `CSc1ccccc1NC(=O)c1ccc(N2CC3CC(C2)c2cccc(=O)n2C3)c(NC(=O)c2cccnc2)c1` (centres undefined)?
Six1-Eya2 inh: 5; JMJD2A Tudor: -6%; G9a inh: 71µM*; HP1b chromo inh: 28%; BAZ2B inh: -19%

What do the screens show for `N#Cc1c(NC(=O)c2ccc([N+](=O)[O-])o2)sc2c1CCC2`?
Six1-Eya2 inh: -19; JMJD2A Tudor: inconclusive; G9a inh: 32µM*; CtBP-E1A blk: -4; HP1b chromo inh: inconclusive; BAZ2B inh: 40µM*

How did COc1ccc(C(C(=O)c2ccccc2)c2ccccc2)cc1 (centres undefined) do in these assays?
Six1-Eya2 inh: 23; CtBP-E1A blk: 31

How did Cc1nc(N/N=C/c2ccc(O)cc2O)cc(N2CCOCC2)n1 do in these assays?
Six1-Eya2 inh: -79*; JMJD2A Tudor: 79µM*; G9a inh: 21%; CtBP-E1A blk: -93*; HP1b chromo inh: 33%; BAZ2B inh: 45µM*

Results for Cc1nnc(Sc2cc(NCCO)c([N+](=O)[O-])c3nonc23)s1 ?
Six1-Eya2 inh: inconclusive; JMJD2A Tudor: inconclusive; G9a inh: 2µM*; CtBP-E1A blk: -11; HP1b chromo inh: 13µM*; BAZ2B inh: -20%

How did COc1ccc(/C(C)=N/NC(=O)c2ccccc2OCc2ccccc2)c(OC)c1 do in these assays?
Six1-Eya2 inh: 5; JMJD2A Tudor: 18µM*; G9a inh: 5%; CtBP-E1A blk: -1; HP1b chromo inh: -21%; BAZ2B inh: -38%

Results for N#Cc1nc(NCC(F)F)c2ncn(-c3cc(F)cc(F)c3)c2n1 ?
JMJD2A Tudor: -10%

What do the screens show for `COc1ccc(N2CCN(S(=O)(=O)CC34CCC(CC3=O)C4(C)C)CC2)cc1` (centres undefined)?
Six1-Eya2 inh: -8; JMJD2A Tudor: -30%; CtBP-E1A blk: 0; HP1b chromo inh: 2%; BAZ2B inh: -9%
